According to ChEMBL document CHEMBL3988442, “University of Dundee, Small-Polar-MMV Screening Library” (2021):
In all, about 48,000 compounds went through this assay and about 13,000 (27%) showed an effect of 50% or more. Some of the results follow.

The compounds below were run on Wolbachia pipientis (assay: Anti-Wolbachia Cell-Based Screen). Conditions: 5 µM.
Assay type: functional
Parameters: scale not given: in the data most compounds retested in dose-response had high values

Compound | Percent Effect [%]
CCOC(=O)C1(Cc2cccc(OC)c2)CCN(Cc2ccon2)CC1 | 2.808
Cc1[nH]c(-c2ccccc2)nc1C(=O)N1CCc2[nH]cnc2C1C(=O)O (stereo not given) | -27.35
CCCNC(=O)c1ncn2c1CN(CC(C)C)S(=O)(=O)c1ccccc1-2 | 51.12
N#Cc1cn[nH]c1NCc1cc(Cl)cc(Cl)c1O | 77.61
CN1N=C(C(=O)Nc2cc(F)ccc2OCC2CCCO2)CCC1=O (stereo not given) | 0.7919
CC(C)CN1CCCC1c1ccc(C(=O)Nc2cc[nH]n2)s1 (stereo not given) | 6.388
Cc1noc(-c2cccnc2N(C)Cc2cc(C)on2)n1 | 2.996
O=C(Nc1ccnn1C1CCCC1)c1ccc(NC2CC2)nc1 | -4.734
Cc1noc2ncc(C(=O)N3CCCC(n4cccn4)C3)cc12 (stereo not given) | -8.644
C[C@@H]1CN(C(=O)C2(Cn3cccn3)CC2)CC[C@@]1(O)C1CC1 | 95.17
CCCc1n[nH]cc1C(=O)N1CCC(c2nccn2CCOC)CC1 | -3.808
Cc1cc(C)n(CC(=O)N(C)Cc2csc(-c3cccs3)n2)c(=O)n1 | -2.174
CSCC[C@H](N)C(=O)NCc1cc2n(n1)CCCN(C(=O)N(C)C)C2 | 122.1
Cc1nc2c(c(N(C)Cc3ccccc3-n3cccn3)n1)CCNCC2 | 14.94
Cc1noc(C)c1NC(=O)Cn1cc(Br)ccc1=O | -4.213
O=c1[nH][nH]cc1-c1ccnc(NCCN2CCCCC2)n1 | 112.5
CCN1CCN(c2nc(O)cc(Cc3ccccc3F)n2)CC1 | 169.1
CN(C)S(=O)(=O)N1CCCC1C(=O)N1CCSCC1 (stereo not given) | -27.44
CN(Cc1nc2ccccc2o1)CC1CCCN1c1cccnn1 (stereo not given) | 4.649
CN(C)c1ccc(-c2noc([C@@H]3CCCN3)n2)cn1 | 4.635
NC(=O)NC(=O)CCN1CCCN(c2nccs2)CC1 | -3.66
CC(NC(=O)CCCn1cnc2ccccc2c1=O)c1ncn[nH]1 (stereo not given) | 135.6
CS(=O)(=O)N1CCO[C@@H]2CN(C(=O)COC3CCCC3)C[C@@H]2C1 | -4.785
COC1CN(C(=O)NCC(N)=O)CCC(=O)N(C)c2ccccc21 (stereo not given) | 111.8

Compound | Percent Effect [%]
CC(C)N(CC1CCCN(Cc2ccon2)C1)C(=O)OC(C)(C)C (stereo not given) | -0.3893
Cc1cccc(N(CCC(N)=O)C(=O)c2cc(-n3cccn3)ccn2)c1 | -21.32
CCCNc1ccc(C(=O)NCCc2cccc(OC)c2)cn1 | 121.7
O=S(=O)(Nc1cnn(C2CCOCC2)c1)c1c(F)cccc1F | -13.72
c1cc(-c2c[nH]nc2C2CCCCC2)nc(N2CCCCCC2)n1 | 78.4
COCCN1C2(CCN(CC3CC3)C2)c2ccccc2S1(=O)=O.O=C(O)C(F)(F)F (stereo not given) | 102.4
CC[C@H](C)Nc1nccc(-c2cnc3sc(C)cn3c2=O)n1 | 91.04
CNc1nc2c(c(C(=O)N3CCCC3)n1)CN(C(=O)c1cccs1)CC2 | 93.6
Cc1n[nH]c(=O)c2c(NC(=O)CN3CCOCC3)oc(C)c12 | 3.045
CC(C)n1nc(Cn2cccn2)c2c1CN(C1CCOCC1)C2.O=C(O)C(F)(F)F | -12.7
Cn1c(-c2ccccc2Cl)nc2cc(C(=O)NC(CO)CO)cnc21 | -7.352
CC(C)CNC(=O)c1ccc(NC(=O)NCC2CC2)cc1Cl | -12.02
Cc1ccoc1C(=O)NC1CCN(C(=O)Nc2ccccn2)CC1 | 143.8
COCCNC(=O)CN1CCCC1c1c(C)nn(C)c1Cl (stereo not given) | 87.98
O=C(CCNCc1cccc2c1OCCCO2)NC1CCCC1 | -1.594
CCCc1nnc(NC(=O)NC(C)Cn2cccn2)s1 (stereo not given) | 106.7
COCCn1cc2c(n1)C(CNCc1cccc(OC)c1)OCC2.O=C(O)C(F)(F)F (stereo not given) | 125
COCc1nc2nc(O)c3c(n2n1)NC(=O)CC3c1ccc(SC)cc1 (stereo not given) | -7.854
CCc1nc(CC(=O)N2CCC(C(=O)N3CCCCC3)CC2)cs1 | 9.16
COc1c(CNC(c2nccn2C)C(C)C)c(C)nn1C (stereo not given) | -4.434
CN1C(=O)[C@H]2CC[C@@H]1CN(C(=O)Nc1cccc3ccccc13)C2 | 3.863
O=C1OCCN1CCS(=O)(=O)c1cccc(Br)c1 | -18.91
CCC(CNC(=O)c1c(C)nn(C)c1OC)Oc1ccccc1 (stereo not given) | -1.987
COc1ccc(Cl)cc1-n1cnc(CCNC(C)=O)c1 | -30.19

Compound | Percent Effect [%]
c1ccc(Cc2nc(C3CC3)nn2-c2ccc3c(c2)OCCO3)nc1 | 5.106
Cc1ccc(NC2CCN(C(=O)CCCc3ccccn3)CC2)cc1 | 28.87
Cc1ccc(-c2nc(CN3CCC(N4CCNC4=O)CC3)co2)cc1 | 99.39
Cc1ccsc1CN(CCN(C)C)Cc1ccccn1 | 2.739
COCC(=O)N(Cc1cccnc1)CC1CCCN(C2CCCCC2)C1 (stereo not given) | -12.35
CN1CCC(CNC(=O)c2cccc(NC(N)=O)c2)c2ccccc21 (stereo not given) | -10.01
O=C(NCCCN1CCOCC1)c1cc(-c2ccc3c(c2)CCO3)n[nH]1 | -1.634
COC(=O)c1ccc(N2CCC(c3ccccc3)CC2)nn1 | -9.28
Cc1csc(C2CCCN(C(=O)c3cnc4n[nH]c(C)c4c3)C2)n1 (stereo not given) | -1.582
CN(Cc1nncn1C)c1nccc(N2CCC(O)CC2)n1 | 2.442
CC(C)CCN1CCC2(CC1)CN(C(=O)c1cnccn1)CCO2.O=C(O)C(F)(F)F | -8.642
CN(C)CCN1CCC2(CCN(C(=O)c3ccncc3)CC2)C1=O.O=C(O)C(F)(F)F.O=C(O)C(F)(F)F | 99.78
O=C(Cc1ccccc1C(F)(F)F)N1CCC2(CC1)[C@H](O)C[C@@H]2O | 113.5
c1ccc2c(c1)CN(c1ncnc3sc4c(c13)CCNC4)CCO2 | -13.02
Cc1noc(C)c1NS(=O)(=O)c1cc(C(=O)O)cc(Cl)c1Cl | 3.53
CCc1[nH]c2c(CNc3nc(C)cc(NC)n3)cc(C)cc2c1C | -10.73
CC(C)N(Cc1cnn(C)c1)CC1CCCN(S(C)(=O)=O)C1 (stereo not given) | 7.104
CN(CCOc1ccccc1Cl)S(=O)(=O)N1CCOCC1 | -15.33
Cc1nc(C)n(CC2CCCN2Cc2nc3ccccc3n2C)n1 (stereo not given) | 1.241
CN(Cc1ccccc1F)C(=O)c1ccoc1 | 5.435
Cc1ccc(CN2CCC3(CCN(S(=O)(=O)c4ccccc4)C3)C2)o1 (stereo not given) | -12.36
Cc1ccc(-c2cc(C(=O)NCCN3CCOCC3)n[nH]2)s1 | 2.618
CCN1C(=O)[C@H]2CN(CC(C)C)C[C@H]2C12CCN(C(=O)NC(C)C)CC2.O=C(O)C(F)(F)F | -7.35
Cc1nc(NC2CCCC2)cc(C2CCN2C(=O)c2cccnc2)n1 (stereo not given) | -5.726

Compound | Percent Effect [%]
CC(C)[C@H](NC(=O)c1cccc(CCC(C)(C)O)c1)C(N)=O | -12.73
CN(Cc1ccco1)[C@@H]1CN(Cc2ccc(F)cc2)C[C@@H]2CCCO[C@@H]21.O=C(O)C(F)(F)F.O=C(O)C(F)(F)F | 20.99
CN(CCc1cccs1)C1CCCN(Cc2noc(C3CC3)n2)C1 (stereo not given) | -17.24
CC(=O)NC1CCN(c2cc(C3CCNCC3)nc(C)n2)C1 (stereo not given) | -6.629
CC(=O)N1N=C(COc2ccc(C)cc2)OC1c1ccc(N(C)C)cc1 (stereo not given) | 128.5
Cn1cc(C(=O)N2CCCC(c3cnccn3)C2)cn1 (stereo not given) | 131
COc1ccccc1CN1CCCC(Cc2nccnc2N)C1 (stereo not given) | 104.1
C[S+]([O-])c1nncn1CC(=O)c1ccc(Cl)c(Cl)c1 (stereo not given) | 17.05
Cc1ccc(OCC(=O)N(C)Cc2cccc(F)c2)cn1 | 7.779
CCCS(=O)(=O)NC(C)c1cccc(-n2cccn2)c1 (stereo not given) | -8.996
O=C(CO[C@@H]1CC[C@H]2[C@H]1OCCN2c1ncccn1)N1CCCC1.O=C(O)C(F)(F)F | -14.02
COc1ccc(N(C)C(=O)C2CN(C)CCO2)cc1F (stereo not given) | 4.691
Cc1cccc(COC[C@]23COC[C@H]2CN(C(=O)c2ccsc2)C3)n1 | 4.122
CN(C)S(=O)(=O)c1csc(C(=O)N2CCC(C(N)=O)CC2)c1 | 3.976
Cc1nc(C2CCCN2CCCNS(C)(=O)=O)no1 (stereo not given) | 5.107
CN(CCc1ccccc1)c1cnn(CC(=O)N2CCOCC2)c(=O)c1 | 17.19
Cc1cccc(I)c1C(=O)NCc1ncc[nH]1 | -11.65
Cc1nc(C2CCCN(C(=O)c3ccco3)C2)no1 (stereo not given) | 13.92
CCc1cccc(NC(=O)NC2CCc3nc(C)nn3C2)c1 (stereo not given) | -9.583
CCOCCN1CCN(C(C)C(=O)Nc2ccnn2C(C)C)CC1 (stereo not given) | -7.106
O=C(NCc1nc[nH]n1)c1cc(COc2cccc(F)c2)[nH]n1 | -19.41
Cc1ccnn1-c1ccc(C(=O)N2CCCC(n3ccnc3)C2)cc1 (stereo not given) | 116.9
CSc1ccc(CNC(c2ccccc2)c2nccn2C)cc1 (stereo not given) | -1.677
